According to PubChem BioAssay (Tox21):
The source made the active and inactive calls. The call rests on the fitted dose curve; in most records, active means well fitted curve in the direction sought with a large enough effect in the repeat runs; inconclusive means weak or mixed curves; inactive means flat fitted curve, though single readings scatter.

Test: qHTS assay to test for compound auto fluorescence at 460 nm (blue) in HepG2 cells (AID 720687)
Conditions: autofluorescence 405/460 nm, 1 h; series mostly up to 91.3 µM; fluorescence, % of fluorescent control: at the top concentration
Summary of the method: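 HepG2 cells in MEM with 10% FBS, attached overnight at 37 C, were exposed to compound or DMSO for 1 hr at 37 C, 5% CO2. Blue fluorescence was read at 405/460 nm, with triamterene as reference fluorophore.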
On the % scale 0 is the no-effect control and ±100 the full control effect.

Structure (SMILES) | fluorescence, % of fluorescent control | outcome
CC(C)(O)CCCC1=CCC(C=O)CC1 (centres undefined) | 0.0665% [at 95.7 µM] (inactive) | 
CCOC(=O)COc1ccc2c(C)c(CCN(CC)CC)c(=O)oc2c1Cl | -0.0036% [at 46 µM] (inactive) | 
NNC(=O)OCc1ccccc1 | 0.114% (inactive) | 
C=COCCCCO | -0.121% (inactive) | 
C[C@@H]1NC(=O)[C@@H](N)CNC(=O)[C@H](C2CCNC(N)=N2)NC(=O)/C(=C/NC(N)=O)NC(=O)[C@H](CNC(=O)C[C@@H](N)CCCN)NC1=O (some centres undefined) |  | inactive
CC1(C)C(=O)C(C)(C)C1=O | -0.0561% (inactive) | 
COc1cc(OC)cc(OC)c1 | 0.0516% [at 46 µM] (inactive) | 
COc1cc(C(=O)NC2CCCNC2)cc(OC)c1OC (centres undefined) | -0.0442% [at 46 µM] (inactive) | 
Cc1nc2ccc(Cl)cc2[nH]1 | -0.062% (inactive) | 
CCN1CCN(C(=O)N[C@@H](C(=O)N[C@@H]2C(=O)N3C(C(=O)O)=C(CSc4nnnn4C)CS[C@H]23)c2ccc(O)cc2)C(=O)C1=O | 0.0121% [at 46 µM] (inactive) | 
Cc1cccc(N)n1 | -0.355% [at 95.7 µM] (inactive) | 
CCCOc1ccc(C(=O)OCCN(CC)CC)cc1N | -0.085% [at 46 µM] (inactive) | 
CC(C)=CCC/C(C)=C\C#N | 0.106% (inactive) | 
C=C(C)C(=O)OCCOC1CC2CC1C1C=CCC21 (centres undefined) | 0.0011% [at 95.7 µM] (inactive) | 
CC/C=C\CCOC(=O)c1ccccc1 | 0.0254% (inactive) | 
CC(C)C(C)C | -0.0713% (inactive) | 
COC(=O)c1ccccc1Cl | 0.0406% (inactive) | 

Structure (SMILES) | fluorescence, % of fluorescent control | outcome
CCCCc1ccc(Cl)cc1 | 0.0205% (inactive) | 
c1coc(Cn2cccc2)c1 | 0.0594% (inactive) | 
CC/C=C/CCCCCCCCCCOC(C)=O | -0.183% (inactive) | 
CC(O)CCCCn1c(=O)c2c(ncn2C)n(C)c1=O (centres undefined) | -0.111% [at 46 µM] (inactive) | 
C[C@@H]1CC[C@@]2(OC1)O[C@H]1C[C@H]3[C@@H]4CC[C@H]5C[C@@H](O)CC[C@]5(C)[C@H]4CC(=O)[C@]3(C)[C@H]1[C@@H]2C | -0.13% [at 18.6 µM] (inactive) | 
COc1cnc(NS(=O)(=O)c2ccc(N)cc2)nc1 | 0.0082% [at 18.6 µM] (inactive) | 
CC(CN1CC(=O)NC(=O)C1)N1CC(=O)NC(=O)C1 (centres undefined) | 0.0025% (inactive) | 
CC(=O)c1c(C)cc(C(C)(C)C)cc1C | 0.0766% (inactive) | 
Cc1cc(O)c(Cl)cc1C | 0.313% (inactive) | 
C=C(C)C(=O)OCCCC | 0.0582% [at 95.7 µM] (inactive) | 
Cc1cc(N)no1 | 0.0316% [at 95.7 µM] (inactive) | 
C/C(Cl)=C/CCl | -0.0114% [at 95.7 µM] (inactive) | 
CC(C)(C)c1ccc(N)cc1 | -0.115% (inactive) | 
CCCc1ccc(O)c(OC)c1 | 0.0131% (inactive) | 
CCCCCCCC(=O)N(C)C | -0.0743% (inactive) | 
C=CCOC(=O)CCCCCCCC | -0.111% (inactive) | 
O=C(O)/C=C(\CC(=O)O)C(=O)O | 0.0014% [at 46 µM] (inactive) | 
